Test results from PubChem BioAssay.
The source made the active and inactive calls.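 The calls were made as follows, unless noted: active = inhibition above 20% together with a positive visual image hit; inconclusive = visual image hit but inhibition not above 20%; inactive = no visual image hit.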

What was measured:
[1] = inhibitors of TNFa-induced NFkB p65 translocation, primary screen, imaging, HUVEC, MLSMR starter and 10KST1 sets (AID 438); settings: HUVEC TNFa-induced p65 nuclear translocation; cell count: measured here: nuclei count (cytotoxicity indicator), at 2.08 µM; inhibition: at 2 µM, stronger effect = higher value, 0% TNFa-plus-vehicle, 100% no-TNFa wells;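 also: compound added about 3h40 before a 20 min TNFalpha stimulation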;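 as to inhibition: signal is the nuclear over cytoplasmic p65 intensity ratio per well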
[2] = reduction of polyQ htt aggregates in cells – imaging, exon1htt(103Q)mCFP cells, high-content imaging, primary screen (AID 483;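 active = visual image review flags a hit and inhibition of aggregation exceeds 20%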;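 also: compound exposure lasted 3 days before fixation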;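 as to nuclei count: percent of the per-plate median nuclei count of sample wells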); settings: exon1htt(103Q)mCFP cell line, aggregate imaging, at 2 µM; inhibition of aggregation: stronger effect = higher value; nuclei count: measured here: cell count, toxicity
[3] = endothelial E-selectin expression blockers – imaging, HUVEC, immunofluorescence, MLSMR starter and 10KST1 sets, primary screen (AID 487;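 active = visually confirmed hit in the image check and inhibition above 20%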;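 as to inhibition: signal is fraction of cell area covered by stained E-selectin grains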;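 as to nuclei count: 100% = median nuclei count of all wells on the same plate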); settings: HUVEC TNFalpha-induced E-selectin immunofluorescence imaging, at 2 µM; inhibition: stronger effect = higher value; nuclei count: measured here: cell number, toxicity
[4] = target: Voltage-gated potassium channel subunit beta-2 (Rattus norvegicus) (UniProt P62483); assay: inhibitors of rat Kvbeta2 reductase activity – biochemical, NADPH fluorescence, primary screen (AID 622;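 active = fluorescence slope higher than the sample average by over 3 SD, cut at about -0.22 in these data, passing the limit was not always enough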;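 also: slope of raw intensity against log time taken from 70 to 1610 s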); settings: recombinant KvBeta, 4-cyanobenzaldehyde reduction, at 10 µM, stronger effect = higher value
Sequence of Voltage-gated potassium channel subunit beta-2 (Rattus norvegicus) (P62483 whole entry, looked up): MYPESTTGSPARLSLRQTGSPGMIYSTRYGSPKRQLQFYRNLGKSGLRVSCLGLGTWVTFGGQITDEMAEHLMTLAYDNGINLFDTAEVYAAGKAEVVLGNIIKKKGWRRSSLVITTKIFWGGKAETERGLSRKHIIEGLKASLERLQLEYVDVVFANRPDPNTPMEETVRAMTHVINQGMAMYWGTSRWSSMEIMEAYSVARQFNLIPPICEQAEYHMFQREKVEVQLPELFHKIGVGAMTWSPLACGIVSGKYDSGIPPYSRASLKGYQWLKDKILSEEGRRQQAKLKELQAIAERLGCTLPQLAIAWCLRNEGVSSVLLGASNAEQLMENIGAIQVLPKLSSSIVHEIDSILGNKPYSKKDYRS

[5] = target: Voltage-gated potassium channel subunit beta-2 (Rattus norvegicus) (UniProt P62483); assay: enhancers of rat Kvbeta2 NADPH turnover – biochemical, NADPH fluorescence, primary screen (AID 623;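 active = NADPH fluorescence slope more negative than the mean of all samples by about 3 SD, 99.7% confidence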;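 also: fluorescence intensity change per second fitted from 20 to 320 s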); settings: Recombinant KvBeta, NADPH fluorescence decrease slope, 10 min; at 10 µM; stronger effect = lower value
[6] = target: Alpha-2C adrenergic receptor (Homo sapiens) (UniProt P18825); assay: compounds altering alpha2C-coupled GIRK flux – cell-based, HEK293 alpha2C/GIRK1/2, thallium flux, primary screen (AID 624;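 active = fluorescence slope after compound addition differing from the mean of all screened samples at 99.7% confidence, in either direction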;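 also: slope of fluorescence ratio to pre-addition baseline per second over 15 to 24 s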); settings: thallium flux BTC fluorescence, at 10 µM, actives lie on both sides
Sequence of Alpha-2C adrenergic receptor (Homo sapiens) (P18825 whole entry, looked up): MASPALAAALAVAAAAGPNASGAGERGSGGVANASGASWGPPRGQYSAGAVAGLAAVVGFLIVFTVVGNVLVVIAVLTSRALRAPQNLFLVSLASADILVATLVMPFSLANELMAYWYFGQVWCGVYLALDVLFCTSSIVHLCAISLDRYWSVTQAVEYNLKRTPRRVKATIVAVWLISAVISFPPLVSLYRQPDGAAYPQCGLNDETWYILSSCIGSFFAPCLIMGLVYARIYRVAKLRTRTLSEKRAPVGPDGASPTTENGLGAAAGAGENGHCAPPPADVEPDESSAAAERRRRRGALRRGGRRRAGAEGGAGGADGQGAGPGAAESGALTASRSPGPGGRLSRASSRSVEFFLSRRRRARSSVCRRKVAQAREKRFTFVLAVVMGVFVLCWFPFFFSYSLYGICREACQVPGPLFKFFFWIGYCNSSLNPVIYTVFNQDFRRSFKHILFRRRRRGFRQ

[7] = blockers of RIG-like receptor reporter activation – cell-based, Sendai virus stimulus, luciferase, 10K MLSCN set, TLR/RLR signaling modifier project, primary screen (AID 602276;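 active = inhibition at or above 50% at 10 µM; inactive = inhibition below 50%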;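 also: firefly luciferase from ISG56 promoter only with Renilla not read in this screen; 0% = Sendai virus plus DMSO and 100% = medium plus DMSO without virus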); settings: HEK293 RL24 IRF3 luciferase reporter, at 10 µM, stronger effect = higher value
[8] = TLR3 IRF3 reporter activation blockers – cell-based, poly I:C stimulus, luciferase, 10K MLSCN set, primary screen (AID 602277;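 active = inhibition of the reporter signal at or above 50%; inactive = inhibition below 50%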); settings: HEK293-TLR3 RL24 IRF3 luciferase reporter, at 10 µM, stronger effect = higher value

| Compound | cell count [1] | inhibition [1] | inhibition of aggregation [2] | nuclei count [2] [%] | inhibition [3] | nuclei count [3] [%] | fluorescence slope [4] | NADPH fluorescence slope [5] | slope [6] | inhibition [7] | inhibition [8] |
| --- | --- | --- | --- | --- | --- | --- | --- | --- | --- | --- | --- |
| CCOC(=O)N1CCN(C(=O)COc2ccc(Br)cc2Cl)CC1 | 317 | 2% (inactive) | -6.6% (inactive) | 98.4 | -27.2% (inactive) | 118 | -0.445 (inactive) | -5.1e-05 (inactive) | 0.00378 (inactive) | 6.45% (inactive) | 30.7% (inactive) |
| Cc1nn(S(=O)(=O)N2CCCCC2)c(C)c1Br | 335 | 4% (inactive) | 10.9% (inactive) | 101 | -93.4% (inactive) | 119 | -0.291 (inactive) | -1.5e-05 (inactive) | 0.00571 (inactive) | 1.73% (inactive) | 17.2% (inactive) |
| O=C1CC(c2cccc(Cl)c2)Cc2nc(N3CCN(c4ccccc4)CC3)ncc21 (stereo not given) | 715 | -1.6% (inactive) | -8.3% (inactive) | 111 | -57.1% (inactive) | 140 | -0.442 (inactive) | 2.5e-05 (inactive) | 0.00428 (inactive) | -7.91% (inactive) | -2.99% (inactive) |
| CC(C)(C)c1cc(CCC(=O)N2CCNCC2)c(C(C)(C)C)cc1O | 557 | -31.3% (inactive) | 18.7% (inactive) | 102 | -57% (inactive) | 101 | -0.411 (inactive) | -9e-05 (inactive) | 0.00515 (inactive) | 13.9% (inactive) | 27.5% (inactive) |
| CCOCCCn1c(=S)[nH]c2cc3c(cc2c1=O)OCO3 | 453 | 3% (inactive) | -8.1% (inactive) | 92 | -12.7% (inactive) | 103 | -0.489 (inactive) | -5.9e-05 (inactive) | 0.00895 (inactive) | -16.3% (inactive) | -2.74% (inactive) |
| CCOC(=O)N1CCC(NC(=O)c2ccc3c(c2)sc2nc(-c4cccc(OC)c4)cn23)CC1 | 415 | 8% (inactive) | 8.8% (inactive) | 93.6 | -3.7% (inactive) | 108 | -0.485 (inactive) | -2.7e-05 (inactive) | 0.00825 (inactive) | -22.7% (inactive) | -70.4% (inactive) |
| COc1ccc(NC(=O)CC2Sc3ncnn3C2=O)cc1 (stereo not given) | 632 | -5% (inactive) | -9.2% (inactive) | 128 | -65.3% (inactive) | 126 | -0.567 (inactive) | -4e-05 (inactive) | 0.0059 (inactive) | 8.74% (inactive) | 16.8% (inactive) |
| CCOC(=O)c1c(NC(=O)c2ccn(CC)n2)sc2c1CCCC2 | 680 | -10.9% (inactive) | -3.6% (inactive) | 97.6 | -71.6% (inactive) | 114 | -0.123 (inactive) | -1.5e-06 (inactive) | 0.00291 (inactive) | 3.28% (inactive) | -1.94% (inactive) |
| CCC(Sc1nc2sc(C(=O)OC)c(C)c2c(=O)n1N)C(=O)NCC1CCCO1 (stereo not given) | 477 | 7.5% (inactive) | -2.8% (inactive) | 117 | 12% (inactive) | 98.2 | -0.592 (inactive) | -6.1e-05 (inactive) | 0.00714 (inactive) | 7.5% (inactive) | 11.6% (inactive) |
| Cc1ccc(O)c(-c2cc3ccccc3[nH]2)c1 | 616 | -4.8% (inactive) | 20% (inactive) | 98.8 | -37.9% (inactive) | 109 | -0.46 (inactive) | -3.3e-05 (inactive) | 0.00556 (inactive) | -4.2% (inactive) | -87.3% (inactive) |
| Cc1ccccc1Nc1nc(N)nc(CSCc2c(C)noc2C)n1 | 347 | -15.8% (inactive) | -2.4% (inactive) | 93.8 | -16.2% (inactive) | 117 | -0.361 (inactive) | -5.1e-05 (inactive) | 0.00597 (inactive) | -21.3% (inactive) | -33.2% (inactive) |
| Cc1cccc2sc(NC(=O)Cn3cccc3)nc12 | 518 | -1.1% (inactive) | -6.6% (inactive) | 59.1 | -13.1% (inactive) | 100 | -0.603 (inactive) | -2.8e-05 (inactive) | 0.0115 (active) | -3.68% (inactive) | -14% (inactive) |
| CCOC(=O)c1c(NC(=O)Cn2c(=O)oc3ccccc32)oc(C)c1C(C)=O | 365 | -5.4% (inactive) | -18.8% (inactive) | 74.1 | 1.9% (inactive) | 119 | -0.484 (inactive) | 1.5e-05 (inactive) | 0.00454 (inactive) | 5.7% (inactive) | 11.9% (inactive) |
| O=C(Nc1nnc(N2CCCCCC2)s1)c1cc(-c2ccc(Br)cc2)on1 | 890 | 1.2% (inactive) | 5.2% (inactive) | 85.6 | -76.6% (inactive) | 120 | -0.612 (inactive) | -2.8e-06 (inactive) | 0.00651 (inactive) | 5.43% (inactive) | 23.2% (inactive) |
| O=C1CC(C(=O)Nc2ccc(Br)cc2)C2(CCCC2)O1 (stereo not given) | 630 | -4.1% (inactive) | -3.7% (inactive) | 102 | -70% (inactive) | 98.1 | -0.406 (inactive) | -3e-05 (inactive) | 0.00668 (inactive) | 16.6% (inactive) | 11.8% (inactive) |
| Cc1ccc2[nH]c(=O)c(CN(CCCN3CCOCC3)C(=O)Nc3cccc(Cl)c3)cc2c1 | 724 | 21.3% (inactive) | -15.9% (inactive) | 89 | 8% (inactive) | 131 | -0.597 (inactive) | -5.2e-05 (inactive) | 0.00418 (inactive) | 13.4% (inactive) | 4.8% (inactive) |
| Cc1csc(NC(=O)C(Cc2ccccc2)n2cccc2)n1 (stereo not given) | 497 | -3.7% (inactive) | 27% (inactive) | 56.5 | -38.3% (inactive) | 117 | -0.538 (inactive) | -5.3e-06 (inactive) | 0.0101 (active) | 1.35% (inactive) | -7.22% (inactive) |
| O=C(Cn1cnc2c(nnn2Cc2ccc(Cl)cc2)c1=O)NCC1CCCO1 (stereo not given) | 641 | -18.8% (inactive) | -21.6% (inactive) | 89.2 | -89.9% (inactive) | 132 | -0.522 (inactive) | -4.5e-06 (inactive) | 0.00509 (inactive) | 16.8% (inactive) | 26% (inactive) |
| CCOC(=O)c1c(C)[nH]c(C(=O)Cn2c(=O)oc3ccccc32)c1C | 256 | 7.6% (inactive) | 17.3% (inactive) | 97.3 | 31.3% (inactive) | 98.7 | -0.285 (inactive) | -6.3e-06 (inactive) | 0.00653 (inactive) | -8.59% (inactive) | -12.4% (inactive) |
| O=C(Nn1cnnc1)c1cc2c(s1)CCCC2 | 346 | -3.4% (inactive) | -5.7% (inactive) | 108 | -41.7% (inactive) | 112 | -0.411 (inactive) | -4.9e-05 (inactive) | 0.00357 (inactive) | -4.21% (inactive) | 7.24% (inactive) |
